Data as given in PubChem BioAssay AID588473 (Sanford-Burnham Center for Chemical Genomics, 2011).
In all, about 350,000 compounds went through this assay and about 1,600 (0.46%) were called active.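 Rule for the calls: active = activation of at least 50%, plus an integration ratio under a set limit after plate pattern correction; inactive = the rest.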 This excerpt belongs to a sample that is enriched for actives.

Test system: CRF-binding protein / CRF receptor 2 complex (human)
Test: agonists of CRF-BP/CRF-R2 complex, primary screen, cell-based, HEK293, calcium dye fluorescence, uHTS (AID 588473);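 note: plate controls were neutral control wells without compound for no effect and CRF at EC100 for full effect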
Settings: calcium dye fluorescence (FLIPR), at 13.2 µM, stronger effect = higher value, percent of saturating CRF peptide response

activation, inactive:
Cc1cccc(NC(=O)CN2C(=O)CNC2=O)c1 -0.73%, O=C(c1ccccc1)c1ccc(C(=O)N2CCN(c3ccccc3)CC2)cc1 0.4%, Cc1ccc(NC(=O)COc2ccc(/C=N\NC(=O)c3cccnc3)cc2)cc1C 0.37%, O=C(CCc1ccccc1)NNC(=O)COc1ccc(Cl)cc1 -0.46%, COc1cc(SC#N)ccc1N=Cc1c(C)[nH]n(-c2ccc(C)cc2)c1=O -2.61%, COc1ccc([C@H]2CC(=O)C=C(/C=C/c3ccc(Cl)cc3)C2)cc1 2.34%, CCCCN1C[C@H](c2ccc(Br)cc2)[C@@H](CC(=O)Nc2ccc(Br)cc2)C1=O -0.04%, CC(C)n1c(-c2ccncc2)n[nH]c1=S -1.12%, CCOC(=O)CSC1=N/C(=C/c2ccc(-n3cncn3)cc2)C(=O)N1C(C)=O 1.8%, CCCCN1C(N)=NC[C@@H]1CC1CCCCC1 -0.4%, C/C(=N\NC(=O)c1cc2c(s1)CCC(C)C2)c1cccnc1 (configuration not stated) -0.26%, CC(C)CNC(=O)/C=C/C(=O)O -1.76%, CCOc1ccc(NCCC(=O)c2ccc3c(c2)OCO3)cc1 -0.43%, COc1ccc(/C=C2/SC(=O)N(CCCCCC(=O)Nc3ccccc3C(=O)O)C2=S)cc1 -2.58%, CC(C)(C)SCCNC(=O)c1cccc([N+](=O)[O-])c1 -0.01%, COc1cccc(N(CC(=O)NC2CCCC2)C(=O)Cn2nnc(-c3ccc(C)cc3)n2)c1 -0.55%, CCC(=O)c1cc(F)ccc1OCC(=O)Nc1ccc2c(c1)OCCO2 0.29%, CCCS(=O)(=O)N1CCCC(C(=O)NCCN2CCCCC2C)C1 (configuration not stated) 2.69%, CSc1nsc(SCC(=O)Nc2cc(C(=O)O)ccc2C)n1 -1.07%, CCc1ccc(CN(C)C(=O)CCc2nnc(-c3ccc(-c4ccccc4)cc3)o2)nc1 -0.63%, CCOCCc1c(O)nc(SCC(=O)NCc2ccco2)[nH]c1=O 0.28%, CCN(CC)S(=O)(=O)c1ccc(Cl)c(C(=O)NC(C)C(c2cccs2)N2CCCC2)c1 (configuration not stated) 0.2%, Cn1c2c(c(=O)n(C)c1=O)CN(Cc1ccco1)CN2 2.8%, CCCn1nc(NC(=O)C(C)C)c2cc3cc(OC)ccc3nc21 -3.44%, Cc1cc(=O)n2nc(N3CCCC(C(=O)NCc4ccc(Cl)cc4)C3)sc2n1 (configuration not stated) -0.87%, Cc1ccnc2nc(C(=O)OCC(=O)N(CC(C)C)CC(C)C)nn12 3.18%, Cc1cccn2c(=O)c(/C=C(\C#N)S(=O)(=O)c3ccc(Cl)cc3)c(N3CCC(C(N)=O)CC3)nc12 9.75%, C[C@@H]1NS(=O)(=O)c2cc(Cl)ccc2O[C@@H]1c1ccccc1 -1.15%, O=C(COC(=O)C1(c2ccc(F)cc2)CCCC1)N1CCNC1=O -1.56%, Cc1cc(NS(=O)(=O)c2ccc(NC(=O)c3cccnc3)cc2)nc(C)n1 -0.63%, COc1cccc(C=CC(=O)C=CC=Cc2ccccc2)c1 3.04%, CCOC(=O)Cc1cc(=O)[nH]c(=O)[nH]1 -0.34%, COc1cc(/C=C2\CCCc3c2nc2ccccc2c3C(=O)O)cc(Cl)c1O 0.27%, COc1ccccc1CNC(=O)C1CCCN(S(=O)(=O)c2cccc3cccnc23)C1 (configuration not stated) -0.51%, O=C(COc1ccc(S(=O)(=O)N2CCCC2)cc1[N+](=O)[O-])N1CCCCC1 -0.47%, CC(C)(C)OC(=O)NCCCCCC(=O)N/N=C/c1coc2ccccc2c1=O -5.17%, C=C(C)Cn1c(C)cc(C)c(S(=O)(=O)c2ccccc2C)c1=O -0.15%, N#Cc1cccc(CSc2ncnc(N)n2)c1 -1.54%, Cc1nn(C)c(C)c1C(C)NC(=O)c1ccc(OC2CCN(Cc3ccccn3)CC2)cc1 (configuration not stated) 3.71%, CC(c1cccnc1)N(CCN(C)C)C(=O)Nc1ccc(Cl)c(Cl)c1 (configuration not stated) 0.52%, Oc1ccc(-c2nncn2-c2ccccc2)cc1 0.43%, Nc1cc(C(=O)N2CCN(c3ccccc3Cl)CC2)ccc1N1CC2CC(C1)c1cccc(=O)n1C2 (configuration not stated) 0.29%, COC(=O)c1ccc(C(=O)OC)c(NC(=S)N2CCN(c3cc(Cl)ccc3C)CC2)c1 2.16%, CCOc1ccc2nc(C(=O)N3CCCC(C)C3)sc2c1 (configuration not stated) 0.48%, O=C(Nc1ccc2ccccc2c1)/C(=C\c1ccc2c(c1)OCO2)NC(=O)c1ccco1 1.15%, CCOc1ccc2nc(NCCNC(=O)C(C)(C)C)c(C)cc2c1 0.31%, O=C(Nc1cccc2ccccc12)c1onc2c1CCCC2 -2.42%, O=C(OCc1cn(-c2ccc(Cl)c(Cl)c2)nn1)c1ccccc1Cl 5.3%, CCn1cc(CN2CCN(CC(C)(C)C)C(CCO)C2)c2ccccc21 (configuration not stated) 4.34%

activation, active:
Cc1cc(NS(=O)(=O)c2ccc(NC(=O)c3cccc(OC(F)F)c3)cc2)nc(C)n1 73.2%, Cc1ccc(-n2[nH]c(C)c(/C=N/N3C(=O)c4cccc5cccc(c45)C3=O)c2=O)cc1 113%, Cc1ccc(CNC(=O)c2cccc3c2C(=O)c2ccc(N4CCC(C)CC4)cc2S3(=O)=O)cc1 56.2%, O=C(N/N=C/c1sc(N2CCCCC2)nc1-c1cccs1)c1cccnc1 62.8%, CCN1/C(=C/c2ccc3ccc(C)cc3[n+]2CC)Sc2ccccc21 143%, CN1C(=O)/C(=C\c2ccc(-c3ccccc3)o2)SC1=S 177%, N#Cc1c(-c2ccc(F)cc2)cc(C2CC2)nc1SCC(=O)c1cccs1 76.4%, O=C(Cc1ccc(Cl)cc1)NC(=S)Nc1ccccc1O 128%, CCOc1cc(/C=C(\C#N)c2nc(-c3cccs3)c(NC(C)=O)s2)ccc1O 222%, CC(Oc1ccc2ccccc2c1)C(=O)NNC(=S)NC(=O)c1ccco1 (configuration not stated) 58.2%, O=C(NC(Nc1nc2ccc([N+](=O)[O-])cc2s1)(C(F)(F)F)C(F)(F)F)c1ccccc1 69.9%, O=C(CCCN=C1NS(=O)(=O)c2ccccc21)OCC(=O)c1ccc(F)c(F)c1 62%, Cc1ccc2c(c1)nnc1nnc(SCC(=O)O)n12 187%
